Only some compounds are listed: those with a hit (about 8.3% of all), similar ones and a draw of the others.
MCF10A rereplic – inducers of DNA re-replication in MCF 10A breast cells | hit rate 2.9% among 350,000 | Potency, µM (doses to about 46.1 µM), for inactives: at the highest dose activity, positive = re-replication, actives largely listed as activators | MCF 10A DNA re-replication, Hoechst nuclear intensity, 48 h | AID 624296; also: potency is read from the fitted curve at half-maximal effect; % of control where 0% means no effect; nearly all actives have a fitted effect of over 50% in size
BCR signal inh – blocks chronic active B-cell receptor signaling | hit rate 0.05% among 340,000 | ABC-DLBCL IkBa-CBG/CBR reporter, luminescence ratio, 4 h | Potency, µM (doses to about 46.1 µM), without a hit: at the highest dose activity change, negative = inhibition, hits mostly inhibitors | AID 493014; active = well fitted inhibition curve with a large enough effect in the signal ratio, with a control signal flat, not every such curve was filed as active; inconclusive = small, poorly fitted or top-dose-only effect, or effect the other way, or a change in a side signal; the % refers to the signal ratio;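 also: potency is read from the fitted curve at half-maximal effect; plate controls were basal doxycycline-induced cells for no effect and cells given 10 µM MG132 for full effect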
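Compounds up to 46 uM were incubated four hours with TMD8 cells whose green CBG68 luciferase is fused to IkappaBalpha; red CBR luminescence normalised the signal, and concentration-effect curves were fitted to fusion, red and ratio data.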
Giardia kill – Giardia lamblia killing; Giardia lamblia trophozoite viability; activity change, % at 7.66 µM, hits read low; hit rate 0.15% among 340,000; AID 540267; in the data active = activity change below about -80%; inconclusive = between about -30% and that limit;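 also: parasites exposed to compound for two days anaerobically before the ATP read; % is scaled to controls: 0 for no effect and ±100 for the full control effect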
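Luminescence from cellular ATP indicates surviving trophozoites (100 cells/well) following 48 hrs anaerobic compound treatment at 37 deg C; signal develops 15-30 min at room temperature.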
SW480 rereplic – induces DNA re-replication in SW480 colon adenocarcinoma cells; Potency, µM (titrated, usually from 46.1 µM), inactives show top-dose re-replication activation, most hits filed as activators; hit rate 1.8% among 340,000; SW480 DNA re-replication, Hoechst DNA content imaging, 48 h; also: potency is read from the fitted curve at half-maximal effect; % of control where 0% means no effect; nearly all actives have a fitted effect of over 55% in size
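Cells (250 per well) received 23 nL compound or DMSO by pin tool and were kept 48 hr at 37 C, 5% CO2. Nuclei were then stained with Hoechst for 40 min and scanned for DNA content.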
RORgamma inh – ROR gamma (mouse) transcription inhibition; hit rate 5.4% among 310,000; AID 2551; Drosophila S2 Gal4-RORgamma UAS-luciferase reporter, 20 h; Potency, µM (highest dose often 53.6 µM), without a hit: at the highest dose activity change, negative = inhibition, actives largely listed as inhibitors; P51450; also: potency is read from the fitted curve at half-maximal effect; % is scaled to controls: 0 for no effect and ±100 for the full control effect; nearly all actives have a fitted effect of over 60% in size
Target sequence (P51450 whole entry, looked up, the tested form may be a part): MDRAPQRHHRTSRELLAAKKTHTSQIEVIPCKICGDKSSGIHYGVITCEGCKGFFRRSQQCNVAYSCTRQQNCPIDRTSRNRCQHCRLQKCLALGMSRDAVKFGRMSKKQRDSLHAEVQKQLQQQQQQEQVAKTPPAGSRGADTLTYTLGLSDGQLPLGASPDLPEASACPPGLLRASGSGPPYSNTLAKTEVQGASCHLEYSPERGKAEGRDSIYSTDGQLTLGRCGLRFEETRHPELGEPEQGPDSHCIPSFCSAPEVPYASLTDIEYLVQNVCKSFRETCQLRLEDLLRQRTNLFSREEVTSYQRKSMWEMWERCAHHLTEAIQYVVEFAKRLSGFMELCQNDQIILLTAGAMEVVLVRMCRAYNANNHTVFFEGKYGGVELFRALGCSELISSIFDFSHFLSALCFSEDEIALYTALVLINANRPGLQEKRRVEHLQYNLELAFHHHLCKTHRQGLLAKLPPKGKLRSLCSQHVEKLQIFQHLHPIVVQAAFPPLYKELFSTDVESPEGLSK
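A Gal4/UAS one-hybrid system in insect cells: metallothionein-promoter Gal4–ROR gamma fusion plus Photinus luciferase reporter. Copper sulfate 700 uM final, 20 hr ambient incubation, luminescent detection after 10 min with reagent.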
Gal4-VP16 FLuc – counter-screen for ROR gamma inhibitors: Gal4-VP16 reporter. hit rate 3.5% among 310,000. AID 2546. Drosophila S2 Gal4-VP16 UAS-luciferase, luminescence, 20 h. Potency, µM (titrated, usually from 53.6 µM), without a hit: at the top dose activity, negative = inhibition, hits mostly inhibitors;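 also: Gal4-VP16 expression switched on by copper sulfate through the metallothionein promoter; potency is read from the fitted curve at half-maximal effect; % is scaled to controls: 0 for no effect and ±100 for the full control effect; nearly all actives have a fitted effect of over 50% in size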
* = called active by the depositor; u = inconclusive; x = no result shown; [ ] = remark or other dose. Unless noted, calls follow the shape of the dose curve; as a rule, active = well fitted curve in the direction sought with a large enough effect; inconclusive = small, poorly fitted or top-dose-only effect, or another doubt; inactive = no such curve, though single readings can be large; an effect the other way counts as inactive or inconclusive.

SMILES | MCF10A rereplic | BCR signal inh | Giardia kill | SW480 rereplic | RORgamma inh | Gal4-VP16 FLuc
Cc1ccc(/C=C/C(=O)OCC(=O)NCCN2C(=O)CSC2=O)cc1 | -6.4% | 6.0% | 7.7 | u | 3.2% | -11.8%
Cc1ccccc1N1CN(Cc2ccco2)CNC1=S | 0.2% | -0.6% | -2.6 | -13.1% | 10µM* | u
CCN1CCN(C(=O)/C=C/c2c(F)cccc2Cl)CC1 | 6.6% | -1.2% | -7.7 | -5.1% | -2.9% | 2.7%
O=C(NC1CCCCC1)c1ccc([N+](=O)[O-])o1 | 16.4µM* | -5.2% | -95.2* | u | -17.7% | -3.0%
O=C(c1ccccc1)c1ccc(N2CCN(C(=O)c3cccc(F)c3F)CC2)c(F)c1 | u | 1.8% | 8.5 | 13.1% | u | 12.6µM*
Cc1ncc([N+](=O)[O-])n1CCOC(=O)c1ccccc1 | u | -8.7% | -99.8* | -4.9% | -21.9% | -5.1%
O=C1OCC/C1=C\c1ccc2c(c1)OCO2 | 8.3% | u | 8.5 | 9.8% | 2.8% | 26.9%
Cc1cc(C)cc(OCC(O)CN2CCN(Cc3ccc4c(c3)OCO4)CC2)c1 (configuration not stated) | 16.4µM* | -27.3% | 9.3 | 8.8% | 24.2% | -5.7%
COc1ccc(C2c3cc4c(cc3OC(NNC(N)=O)C2C)OCO4)cc1 (configuration not stated) | u | x | 8.7 | u | x | x
C=CCC1(CC=C)CCCN1C(=O)c1cc(COc2ccc(F)c(F)c2)on1 | -2.1% | 10.8% | 4.6 | -14.6% | 8.7% | u
OCC1OC([S-])[C@H](O)C(O)C1O.[Au+] (some centres not stated) | 29.9µM* | x | x | -1.9% | -8.8% | 6.31µM*
CCOC(=O)c1ccc(NC(=S)NCCc2ccccc2)cc1 | u | u | 2.8 | 12.0% | 8.91µM* | u
CC(C)(C)OC(=O)[C@H](Cc1ccccc1)NC(=O)c1nc[nH]c1C(=O)N1CCN(c2ccccc2)CC1 | -1.7% | -0.5% | 20.7 | -1.2% | -12.4% | u
CCc1nc(NCCO)c(C#N)c2c1CSC(C)(C)C2 | u | -1.5% | 41.6 | -2.1% | -1.0% | -21.3%
CC(=O)C1=C(c2ccccc2)N(C(C)=O)n2c(C)nnc2S1 | u | u | -21.5 | u | 11.2µM* | 17.8µM*
CCN(CC)CCNC(=O)c1cc(-c2ccc(Br)s2)nc2ccccc12 | u | 7.9% | 2.5 | u | -7.1% | -1.3%
O=C(Nc1ccccc1)N1CCC(=S)Nc2ccccc21 | 1.2% | -1.2% | -10.5 | -1.8% | -35.2% | -3.7%
COC(=O)/C=c1/s/c(=C(/C#N)C(=O)N2CCCCC2)n(-c2ccccc2)c1=O | 13.4% | u | 10.3 | 0.326µM* | -3.5% | 0.3%
CC=CC1OCC(CC)C(CCC)O1 (configuration not stated) | 17.9% | x | 19.7 | 1.0% | x | x
Cc1cc(SCC(=O)NN)c2cc(Br)ccc2n1 | 9.2µM* | u | -2.7 | u | -18.3% | -21.1%
CCOCCCNC(=S)NCCCNc1nc2ccc(C)cc2cc1C#N | x | -18.7% | x | x | 6.31µM* | -2.2%[10 µM]
O=C(CSc1nnc(CNC(=O)c2ccc(F)cc2)o1)NCC1CCCO1 (configuration not stated) | 0.8% | 4.6% | -7.0 | -7.7% | -9.6% | -5.2%
Cc1ccc(-n2c(C)cc(/C=N/NC(=O)c3ccc(CN4CCOCC4)cc3)c2C)cc1 | 22.2% | u | -1.1 | 7.7% | 7.94µM* | u
O=C1CSC(c2cn(-c3ccccc3)nc2-c2ccccc2)N1Cc1ccco1 (configuration not stated) | 20.6µM* | u | -24.3 | -1.4% | -67.0% | u
O=C(NC(=S)NCc1ccccc1)C1CCCCC1 | u | 6.8% | -6.1 | -1.5% | 1.58µM* | 7.08µM*
SMILES | MCF10A rereplic | BCR signal inh | Giardia kill | SW480 rereplic | RORgamma inh | Gal4-VP16 FLuc
COc1ccc([N+](=O)[O-])cc1NC(=O)C1C2C=CC(C2)C1C(=O)O (configuration not stated) | 5.5% | 0.6% | -13.9 | -1.0% | 20.3% | 2.3%
CC(Oc1ccccc1)C(=O)N=Nc1c(O)[nH]c2ccc(Br)cc12 (configuration not stated) | 7.8% | 2.0% | 12.9 | -14.3% | 17.4% | -2.9%
O=C(NC1CCN(Cc2ccccc2Cl)CC1)c1ccccc1 | 2.8% | -3.3% | -5.5 | -4.4% | 13.8% | 3.4%
CCCN(CCC)c1ccc(/C=C/c2ccc3cc(OCC)ccc3n2)cc1 | u | 2.1% | 3.9 | 2.06µM* | 10.8% | -8.1%
COc1ccc(/C=N/NC(=O)c2cccc([N+](=O)[O-])c2)cc1OC(=O)c1ccccc1 | u | -0.2% | 4.5 | u | u | u
O=C(Nc1ccc(NC(=O)c2sc3ccccc3c2Cl)cc1Cl)c1ccco1 | u | 0.0% | -19.9 | u | 10µM* | u
O=C(CCC(=O)Nc1ccc(Br)cc1)N/N=C/c1ccc(O)cc1 | 12.0% | -9.8% | -12.5 | 21.8% | 11.6% | 1.3%
COc1ccc(C(=O)Nc2ccc(C)cn2)c(OC)c1 | 13.6% | u | u | -2.2% | 3.98µM* | 3.98µM*
O=C(CCN1CCOCC1)NNC(=S)NC(=O)c1ccccc1 | u | 0.0% | -7.5 | -90.3% | 14.1µM* | -1.2%
Cc1cccc(N2CN(Cc3cccnc3)CNC2=S)c1C | -4.3% | 1.8% | 1.3 | u | -21.1% | -6.7%
CCN(CC)CC(=O)c1c(N)n(Cc2ccccc2)c(=O)n(C)c1=O | u | 3.9% | 5.3 | -2.2% | 2.8% | 4.5%
Cc1ccc(-c2csc3ncn(CC#N)c(=O)c23)cc1C | u | 1.4% | -14.8 | -7.0% | -21.2% | 3.8%
COc1cc(/C=C/C(=O)O)ccc1OS(=O)(=O)c1c(C)cc(C)cc1C | 20.5% | u | -1.5 | 3.1% | x | x
CCOC(=O)c1ccc(N2C(=O)C=C(N3CCOCC3)C2=O)cc1 | -1.1% | 3.3% | -1.4 | -3.6% | 25.4% | -10.8%
S=c1[nH]nc(COc2ccccc2)n1/N=C/c1ccco1 | 0.0% | 5.4% | -13.6 | -6.6% | 7.94µM* | -3.0%
